The values below come from PubChem BioAssay AID485297 (National Center for Advancing Translational Sciences (NCATS), 2010).

Among all 320,000 compounds or so, about 9,100 (2.8%) were called active. Another 3% or so got no clear call; they are omitted. Calls come from the whole dose curve; as a rule, active = well fitted activation curve with a large enough effect; inconclusive = small, poorly fitted or top-dose-only effect; inactive = no such curve, though single readings can be large or run the other way. What follows is part of a selection rich in actives, with near analogues and random picks from the rest.
Potency is the fitted concentration of half-maximal effect.

A short description of the test: qHTS Assay for Rab9 Promoter Activators. For activation, negative = inhibition: % of control where 0% means no effect. Note: nearly all actives have a fitted effect of over 60% in size. As to conditions: Huh7 Rab9 promoter-luciferase reporter, luminescence, 24 h; series mostly up to 9.22 µM; activation, negative = inhibition: at the top concentration. An outline of the steps: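 Luciferase signal after 10 min detection reagent at ambient indicates Rab9 promoter upregulation; stably transfected Huh7 cells were treated 24 h with compound in DMSO at 37 °C, 5% CO2.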
Consider `CCOC(=O)c1c(NC(=O)CN2C(=O)NC3(CCC(C)CC3)C2=O)sc(C)c1CC` (centres undefined), for which the “activation, negative = inhibition” value is -3.16% (inactive). On the same count and under the same terms, with `O=C(CSc1nnc(Nc2ccccc2F)s1)NC1CCCC1` the figure was 19.2% (inactive). For the molecule `COc1cc(SC)ccc1C(=O)NCCOc1ccccc1Cl`, the Potency is 3980 nM (active). As to `CC(C)(CNC(=O)CNC(=O)C1CCCCC1)N1CCOCC1`, the “activation, negative = inhibition” value is 1.12% (inactive). The same measure, in the same setting: with `CCN(CC)S(=O)(=O)c1cc(C(=O)Nc2cc(S(=O)(=O)N3CCOCC3)ccc2N2CCCC2)ccc1F` the figure was -1.3% (inactive); with `COc1ccc(CNC(=O)c2cc(=O)c3c(C)cc(C)cc3o2)cc1`, -1.78% (inactive); with `Cc1ccc(NC(=O)Cn2c(C)csc2=O)cc1`, 6.72% (inactive). The same measure, in the same setting: to `CCn1c(SCC(=O)Nc2nccs2)nnc1-c1ccco1` belongs -18.2% (inactive).

For `O=C(/C=C/c1cccc([N+](=O)[O-])c1)OCC(=O)N1CCOCC1`, the “activation, negative = inhibition” value was -2.78% (inactive). The same measure, in the same setting: to `CC1(C(=O)OCC(=O)Nc2ncc(Cl)cc2Cl)CC1(Cl)Cl` (centres undefined) belongs -3.32% (inactive). Turning to `Cc1ccc(-c2nc(-c3ccncc3)no2)c(C)c1`, the Potency was 2510 nM (active). The same measure, in the same setting: to `COc1ccc(C2=Nc3cc(C)ccc3OC2)cc1` belongs 562 nM (active).

Consider `CCCCOC(=O)c1[nH]c(C)c(C(=O)OC)c1C`, for which the Potency is 2820 nM (active). Regarding `Fc1ccc2nc(N3CCCCC3)sc2c1`, the Potency is 891 nM (active).

As for `c1csc(-c2nc(-c3ccncc3)no2)c1`, the Potency is 2510 nM (active). As for `CCc1nnc(NC(=O)C2CCN(C(=O)c3ccccc3C)CC2)s1`, the “activation, negative = inhibition” value is -6.02% (inactive). With `CC(C)C(=O)Nc1cccc(C(=O)Nc2ccc3c(c2)OCO3)c1`, the Potency is 1120 nM (active). For the molecule `COc1ccc(-c2nnc(SCC(=O)c3cccs3)o2)c(OC)c1`, the Potency was 1120 nM (active).

As for `Cc1ccc(F)cc1S(=O)(=O)Nc1cccc(C(=O)N2CCCC(C(N)=O)C2)c1` (centres undefined), the “activation, negative = inhibition” value is -1.43% (inactive). On the same count and under the same terms, to `O=S(=O)(NCCCCCCNS(=O)(=O)c1c(F)cccc1F)c1ccc2c(c1)OCCO2` belongs 0.689% (inactive). Turning to `COc1ccc(C(=O)COC(=O)c2ccc([N+](=O)[O-])s2)cc1OC`, the “activation, negative = inhibition” value is -0.797% (inactive). With `COc1cccc(CNC(=O)COc2cc(O)c3c(c2)OC(C)(C)CC3=O)c1`, the “activation, negative = inhibition” value is 0.976% (inactive).

In the case of `O=C(CNC(=O)OCc1ccccc1)NC1CCCCNC1=O` (centres undefined), the “activation, negative = inhibition” value was -7.69% (inactive).

For the molecule `CN(C(=O)c1ccccn1)c1nnc(-c2ccccn2)s1`, the Potency was 3550 nM (active). For the molecule `Cc1cccc(/C(N)=N/OC(=O)c2ccccc2Cl)c1`, the Potency was 891 nM (active).

Consider `Cc1cc(C)nc(Nc2cc([N+](=O)[O-])ccc2C)n1`, for which the “activation, negative = inhibition” value is -11.1% (inactive). Same read-out and setting: with `O=C(N[C@@H](Cc1c[nH]c2ccccc12)C(=O)O)OCC1c2ccccc2-c2ccccc21` the figure was -3.15% (inactive); with `CCN1C(=S)N[C@@H](c2cccc(C(F)(F)F)c2)C(C(=O)OC)=C1C`, -0.0689% (inactive). Take `COc1ccc(NC(=O)Cn2cc(C(=O)c3ccncc3)c(=O)c3cc(C)ccc32)cc1Cl`: the “activation, negative = inhibition” value is -3.25% (inactive).

For the molecule `CC(C)(C)NC(=O)CSC(=Nc1ccccc1F)NC#N`, the Potency is 3980 nM (active).

As for `CCN(CC)CCN1C(=O)C(=O)/C(=C(/O)c2ccc(OC)c(OC)c2)C1c1ccccn1` (centres undefined), the “activation, negative = inhibition” value was 0.612% (inactive). As to `CC(=O)NC12CC3CC(C1)CC(C(=O)N1CCN(C(=O)c4ccco4)CC1)(C3)C2`, the “activation, negative = inhibition” value was 2.91% (inactive). Still for that read-out and setting: to `O=C(O)Cc1sc(-c2ccccc2)nc1-c1cccs1` belongs 8.55% (inactive); to `O=S(=O)(c1cccc(S(=O)(=O)N2CCC(n3nnc4ccccc43)CC2)c1)N1CCCCC1`, 4.03% (inactive). The same measure, in the same setting: with `CC(C)N(C(=O)CSc1nnc(NC2CC2)s1)c1ccccc1` the figure was -5.19% (inactive). The same measure, in the same setting: with `O=C(NC1CC1)c1ccc2c(c1)NC(=O)c1ccccc1S2` the figure was 0.355% (inactive); with `CC(C)C(=O)Nc1ccc(C(=O)NNC(=O)c2cccs2)cc1`, 5.99% (inactive). Take `CC(C)CNC(=O)C(=O)NCc1ccccc1`: the “activation, negative = inhibition” value is -4.96% (inactive).

On to `CC(=O)c1sc(N/N=C\c2ccc(C)cc2)nc1C`, for which the Potency was 2000 nM (active). On to `O=C(COC(=O)Cc1ccccc1F)NCCc1ccccc1`, for which the “activation, negative = inhibition” value is 0.179% (inactive). As to `Cc1ccc(F)c(NC(=O)CCOc2ccccc2C)c1`, the “activation, negative = inhibition” value is -1.01% (inactive). For the molecule `CCN(C(=O)COC(=O)c1c(C)nn(-c2ccccc2)c1Cl)c1c(N)n(Cc2ccccc2)c(=O)[nH]c1=O`, the “activation, negative = inhibition” value is -1.95% (inactive).

In the case of `C=CCSc1nnc(NC(=O)c2ccc(NC(C)=O)cc2)s1`, the “activation, negative = inhibition” value was 19.7% (inactive). Consider `CC(C)CCN1CCC(C)(NC(=O)c2ccccc2)C1=O` (centres undefined), for which the “activation, negative = inhibition” value is -5.81% (inactive).

As to `NS(=O)(=O)c1ccccc1NC(=O)c1c(O)c2ccccc2[nH]c1=O`, the Potency was 447 nM (active). In the case of `COc1ccccc1C1=CC(=O)C[C@H](c2ccc(F)cc2)C1`, the “activation, negative = inhibition” value was -6.18% (inactive). Same read-out and setting: with `O=C(O)c1cccc(S(=O)(=O)N2CC=C(c3ccccc3)CC2)c1` the figure was 0.495% (inactive); with `CC(=O)c1sc(NC(=O)CCCOc2ccccc2C)nc1C`, -4.39% (inactive); with `Cc1cccc(NC(=O)CN2CCN(C(=O)C3CCN(C(=O)/C=C/c4ccccc4)CC3)CC2)c1C`, -2.92% (inactive). For the molecule `O=C(NCCc1c[nH]c2ccccc12)c1cc2ccccc2oc1=O`, the Potency is 3980 nM (active). Consider `COc1cccc(C2=CC(=O)C[C@H](c3ccc(F)cc3)C2)c1OC`, for which the “activation, negative = inhibition” value is -9.93% (inactive).

Take `Cc1ccc(-c2csc(NC(=O)Cn3[nH]c(=O)c4ccccc4c3=O)n2)cc1`: the “activation, negative = inhibition” value is 24.7% (inactive). `CC(=O)Nc1ccc(S(=O)(=O)Nc2ccc(N3CCOCC3)c(F)c2)cc1`: the “activation, negative = inhibition” value was 5.03% (inactive). As for `Cc1ccc(C)c(NC(=O)COC(=O)CSc2ccccc2)c1`, the “activation, negative = inhibition” value was 0.508% (inactive). Still for that read-out and setting: to `N#Cc1ccccc1S(=O)(=O)N1CCN(Cc2c(O)ccc3ccccc23)CC1` belongs -3.22% (inactive).

On to `CCOc1c(Nc2cccc(Cl)c2)c(=O)c1=O`, for which the “activation, negative = inhibition” value is -5.39% (inactive). On the same count and under the same terms, to `O=C1CCN(C(=S)NCCc2ccccc2)CC1` belongs -4.64% (inactive); to `O=C1/C(=C/c2ccc3c(c2)OCO3)CCC/C1=C\c1ccc2c(c1)OCO2`, -1.72% (inactive).

Consider `COc1ccc(C(C)(C)C)cc1NC(=O)CCN1C(=O)C2CCCCC2C1=O` (centres undefined), for which the “activation, negative = inhibition” value was 1.11% (inactive).

With `COc1ccc(C(=O)OCC(=O)N2CC(=O)Nc3ccccc32)cc1Br`, the “activation, negative = inhibition” value was -0.57% (inactive). The same measure, in the same setting: to `O=C(NCCSc1ncc(-c2ccccc2)[nH]1)c1ccco1` belongs 4.74% (inactive).

For the molecule `Cc1ccc(/C=N/NC(=O)c2sccc2OCc2ccc(F)cc2)cc1`, the “activation, negative = inhibition” value is -11.5% (inactive). On the same count and under the same terms, with `COc1ccc2c(C)cc(SCC(=O)NCC3CCCO3)nc2c1` (centres undefined) the figure was -0.334% (inactive); with `CCCCN(C(=O)c1nn(C)c(=O)c2ccccc12)c1c(N)n(CCC)c(=O)[nH]c1=O`, -1.21% (inactive).

For `O=[N+]([O-])c1ccccc1SNc1ccccn1`, the “activation, negative = inhibition” value is -3.18% (inactive). Turning to `Cc1cc(C)cc(-c2nnc(SCC(=O)NC3CC3)o2)c1`, the “activation, negative = inhibition” value is 0.777% (inactive). As to `O=C(Nc1ccccc1)Nc1nc2ccccc2s1`, the Potency was 1120 nM (active). For `Cc1ccc(-n2nc3cc(Cl)c(NC(=O)c4ccco4)cc3n2)cc1`, the Potency is 3550 nM (active). Consider `COc1cc(/C=C2\SC(=O)NC2=O)ccc1OCc1ccc(Cl)nc1`, for which the activation, negative = inhibition was -1.24% [at 1.84 µM] (inactive). Consider `Fc1cccc(Cl)c1COc1ccc(-c2nnco2)cc1`, for which the “activation, negative = inhibition” value was 15.3% (inactive). `CN(CC(=O)NCc1ccc(Cl)cc1)S(=O)(=O)c1cccs1`: the “activation, negative = inhibition” value is 0.449% (inactive). With `CCCSC(=S)NC1CCS(=O)(=O)C1` (centres undefined), the “activation, negative = inhibition” value was -23.7% (inactive). Take `COc1ccccc1OCCNC(=O)C(CCSC)NC(=O)COc1ccccc1` (centres undefined): the “activation, negative = inhibition” value was 13% (inactive).

For the molecule `CCOc1ccccc1NC(=O)NC1CCCCCCC1`, the “activation, negative = inhibition” value was 0.121% (inactive).
